This is part of a sample that, as a whole, favours compounds with a hit. Of some 83,000 tested, about 20% had one in any assay.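 Single-concentration screen, 48 h exposure, 96-well plates. Endpoint: percent growth. Below 10 = active.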 Values without a mark were called inactive. Active and inactive are the calls of the source.

Assay in all cases: NCI-60 one-dose screen, 48 h (100 = growth as untreated, 0 = no growth, -100 = all killed)
What all share (conditions): 10 µM unless noted

The subject of test [1] is SK-MEL-2 melanoma.
Test [2] relates to EKVX NSCLC.
In test [3] the test system is SN12C renal.
Test [4] has as its system UO-31 renal.
Test [5] concerns TK-10 renal.
Test [6] has as its system ACHN renal.
The subject of test [7] is CAKI-1 renal.
The subject of test [8] is A498 renal.
Test [9] concerns CCRF-CEM leukemia.
For test [10], the system named is SR leukemia.
The subject of test [11] is RPMI-8226 leukemia.
Test [12] concerns OVCAR-8 ovarian.
The subject of test [13] is OVCAR-5 ovarian.
Test [14] deals with OVCAR-4 ovarian.
In test [15] the test system is SK-OV-3 ovarian.
Test [16] concerns IGROV1 ovarian.
In test [17] the test system is OVCAR-3 ovarian.
The test system of test [18] is HS 578T breast.
In test [19] the test system is NCI/ADR-RES ovarian.
In test [20] the test system is MOLT-4 leukemia.

In the case of `O=C(CCl)Nc1cc(O)c2c(c1)C(=O)c1cccc(O)c1C2=O`, the growth in test [1] was -49.4% (active); in test [2] it was 5% (active); in [3], -43.1% (active); in test [4], -87% (active); in [5], -87.3% (active); in test [6], -91.2% (active). Besides, the growth was -94% (active) in test [7]; -0.734% (active) in [8]; -45% (active) in [9]; -35.5% (active) in test [10]; -53.8% (active) in test [11]; -49.5% (active) in test [12]. Also, the growth in [13] was -40% (active); in test [14], -1.37% (active); in test [15], 17.1%; in test [16], -55.6% (active); in test [17], -100% (active); in [18], 11.4%. Besides, in test [19], the growth was 19.1%.
`COc1ccc2nc3ccccc3c(NCc3ccc(C)cc3)c2c1`: the growth is 70% in [1]; 35.2% in test [2]; 23.6% in test [3]; 13.4% in test [4]; 47% in test [5]; 16.3% in test [6]. Further, the growth in test [7] was 26.2%; in [8], -1.58% (active); in test [9], 7.09% (active); in test [10], -12.7% (active); in test [11], -46.2% (active); in test [12] it was 28.7%. For the same compound, the growth in test [13] was 34%; in test [14], 18.5%; in test [15] it was 52.7%; in test [16] it was 17.2%; in test [17], 46.9%; in [18] it was 42.7%. Also, in [19], the growth was 23.8%.
As to `CN(C)CCCN1c2ccccc2CCc2ccccc21`, the growth is 105% in test [1]; 107% in test [2]; 80.1% in [3]; 83.2% in test [4]; 93.3% in [5]; 91.4% in test [6]. In addition, the growth in test [7] is 84.6%; in test [8], 124%; in test [9] it was 97.6%; in [20], 83.7%; in test [11], 99.4%; in test [12], 97.4%. Besides, the growth in test [13] is 103%; in test [14], 68.7%; in test [15], 94.1%; in test [16], 94.8%; in test [17] it was 116%; in test [18], 103%. Also, the growth in test [19] was 107%.
Consider `CN(C)c1ccc(/C=C\c2cccc[n+]2C)cc1`, for which the growth in test [1] was 75.6%; in [2], 23%; in test [3], 52.2%; in test [4] it was 59.5%; in test [5], 67.2%; in [6], 77.3%. Also, the growth is 42.1% in test [7]; 13.4% in test [8]; 49.6% in test [9]; 74.4% in test [20]; 3.96% (active) in test [11]; 28.6% in test [12]. The growth in test [13] is 49.5%; in test [14], 34.1%; in test [15], 42.2%; in test [16], 68.8%; in test [17], 9.08% (active); in test [18], 61.5%. For the same compound, the growth in [19] was 105%.
`C[Si](C)(C)C(c1ccccc1)c1ccccc1`: the growth in test [1] is 127%; in [2], 109%; in test [3], 102%; in [4] it was 82.3%; in test [5], 108%; in test [6], 93.1%. The growth is 86.2% in test [7]; 99.7% in test [8]; 79.4% in [9]; 86.8% in test [10]; 91.6% in test [11]; 102% in test [12]. Also, the growth in [13] is 110%; in [14], 109%; in test [15], 98.4%; in test [16] it was 97.1%; in [17] it was 113%; in test [18], 98.9%. Also, the growth in test [19] is 98.9%.
On to `COC(=O)c1ccc2c(c1)nc(-c1ccc(Cl)cc1)n2-c1cc(C(C)(C)C)[nH]n1`, for which the growth in test [1] is 31.6%; in test [2], 78.3%; in test [3], 79.1%; in test [4] it was 41.9%; in test [5] it was 86.6%; in test [6], 75.4%. Further, the growth in test [7] was 50.4%; in test [8], 21.8%; in [9] it was 45.2%; in test [20], 41.8%; in [11], 56.8%; in test [12], 83.1%. Besides, the growth in [13] was 121%; in test [14], 81.4%; in test [15], 104%; in test [18] it was 53.3%; in [19], 14.2%.
`COC(=O)c1ccc2c(c1)nc(-c1cc3ccccc3[nH]c1=O)n2-c1cc(C(C)(C)C)[nH]n1`: the growth in test [1] is 55.9%; in test [2], 85.6%; in [3], 57.3%; in test [4] it was 29.1%; in test [5], 113%; in test [6], 78.5%. In addition, the growth is 67.9% in test [7]; 59.6% in test [8]; 30.3% in test [9]; 18.1% in test [20]; 22% in test [11]; 54% in test [12]. The growth in test [13] is 96.6%; in test [14] it was 86.7%; in test [15], 105%; in test [16], 44.7%; in test [17], 94.5%; in test [18] it was 39.3%. The growth in test [19] is 2.6% (active).
For `O=C1Nc2ccccc2/C1=C\c1nc(C2CCN(S(=O)(=O)c3ccc(F)cc3)CC2)n2ccccc12`, the growth is 17.8% in test [1]; 63.3% in [2]; 46% in test [3]; 68.2% in test [4]; 60.1% in test [5]; 55.6% in [6]. Further, the growth was 57.8% in test [7]; 82.9% in test [8]; 95.1% in [9]; 100% in [20]; 94.3% in [11]; 18% in [12]. The growth in test [13] is 88%; in test [14], 13.6%; in test [15] it was 57.8%; in test [16], 57%; in test [17] it was 58.6%; in [18] it was 19%. The growth in test [19] was 17%.
